JMJD2A Tudor inh: qHTS Assay for Inhibitors of JMJD2A-Tudor Domain; AlphaScreen JMJD2A-Tudor / H3K4me3 peptide binding; Potency, µM (doses to about 114 µM), actives largely listed as inhibitors; 390,000 tested, 4.4% active; note: nearly all actives have a fitted effect of over 50% in size
Sfp PPTase inh: qHTS Assay for Inhibitors of Bacillus subtilis Sfp phosphopantetheinyl transferase (PPTase) | Biochemical Sfp PPTase activity, qHTS | Potency, µM, usual class: inhibitors | 310,000 tested, 3.5% active | AID 1490, 2009;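 note: the enzyme is Sfp with the accession as filed and its product quenches rhodamine fluorescence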
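Buffer: 50 mM Hepes-Na pH 7.6, 10 mM MgCl2, 0.01% Nonidet P-40, 0.01% BSA. Enzyme 15 nM, pre-exposed to compound 15 min; substrates then added and fluorescence change tracked over 30 min.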
HP1b chromo inh: HTS for Inhibitors of HP1-beta Chromodomain Interactions with Methylated Histone Tails. Chromobox protein homolog 1 (Homo sapiens), P83916. AlphaScreen HP1-beta / biotin-H3K9me3 peptide binding. Potency, µM (highest dose often 114 µM), hits mostly inhibitors. 390,000 tested, 0.56% active; note: nearly all actives have a fitted effect of over 70% in size
Target sequence (P83916 whole entry, looked up): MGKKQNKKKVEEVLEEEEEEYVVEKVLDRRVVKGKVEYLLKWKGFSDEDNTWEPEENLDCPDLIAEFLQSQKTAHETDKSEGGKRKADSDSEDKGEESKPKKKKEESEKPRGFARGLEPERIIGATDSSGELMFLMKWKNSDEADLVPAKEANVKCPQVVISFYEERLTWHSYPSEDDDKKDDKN
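AlphaScreen: HP1-beta (50 nM) preformed 30 min with biotin-H3(1-18)K9me3 peptide (50 nM) in PBS pH 7.4, 0.01% Tween-20. Compound added for 30 min at RT, then streptavidin donor/nickel chelate acceptor beads (10 ug/mL) for 30 min.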
BAZ2B block: qHTS Assay for Inhibitors of BAZ2B. Bromodomain adjacent to zinc finger domain protein 2B (Homo sapiens), Q9UIF8. AlphaScreen BAZ2B-H3K14Ac peptide displacement. Potency, µM (top dose mostly 114 µM), most hits filed as inhibitors. 360,000 tested, 4.4% active; note: nearly all actives have a fitted effect of over 60% in size
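AlphaScreen luminescence quantifies BAZ2B engagement of H3K14Ac peptide; the protein and biotinylated peptide are both at 50 nM final, buffer PBS pH 7.4 with 0.01% Tween-20, all steps at room temperature.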
G9a block: qHTS Assay for Inhibitors of Histone Lysine Methyltransferase G9a; G9a H3K9 monomethylation, AlphaScreen, 2 h; Potency, µM (series often up to 102 µM), hits mostly inhibitors; 350,000 tested, 8.8% active; AID 504332, 2011; note: nearly all actives have a fitted effect of over 75% in size
Target sequence (Q96KQ7 913-1193 limits assumed): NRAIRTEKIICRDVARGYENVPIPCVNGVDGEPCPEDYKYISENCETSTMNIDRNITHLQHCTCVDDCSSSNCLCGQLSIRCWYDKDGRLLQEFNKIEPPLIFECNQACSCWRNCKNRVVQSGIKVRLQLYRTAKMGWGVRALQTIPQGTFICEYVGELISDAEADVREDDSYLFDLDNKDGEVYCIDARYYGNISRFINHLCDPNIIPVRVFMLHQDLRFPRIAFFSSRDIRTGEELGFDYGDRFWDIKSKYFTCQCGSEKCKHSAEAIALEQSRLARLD
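Readings reflect AlphaScreen signal from monomethyl-H3K9 antibody detection. HMT at 20 nM; substrate b-H3K9 500 nM; cofactor SAM 20 uM; 2 h RT reaction; compounds tested as titrations in qHTS with 15 min preincubation.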
Hits are given with their value; - = inactive; ? = inconclusive; . = no result given; ! = a repeat was not active; [ ] = another dose, or the depositor's remark. A selection: hits, their analogues and other compounds. The true share with any hit is near 12%. Calls come from the whole dose curve; as a rule, active = well fitted curve in the direction sought with a large enough effect; inconclusive = small, poorly fitted or top-dose-only effect, or another doubt; inactive = no such curve, though single readings can be large; an effect the other way counts as inactive or inconclusive.

SMILES	JMJD2A Tudor inh	Sfp PPTase inh	HP1b chromo inh	BAZ2B block	G9a block
CCOc1ccc(C(=O)CCC(=O)N2CCN(c3ccc(O)cc3)CC2)cc1	-	.	-	.	.
Oc1c(Br)cc(C=Nc2ccc3nc(-c4ccccc4)[nH]c3c2)c(O)c1Br	?	56µM	-	40µM	28µM
COc1ccc(OC)c(C2=NOC(C(=O)Nc3ccc4c(c3)OCCO4)C2)c1 (stereo not given)	-	-	-	?	-
O=C1C(SCCO)=C(SCCO)C(=O)c2ccccc21	8.9µM	0.28µM!	?	?	1.3µM!
N=C(N)SCc1nc2ccccc2c(=O)n1-c1ccccc1	?	50µM	-	-	45µM
O=C(N/C(=C/c1ccco1)C(=O)N1CCCC1)c1cccs1	-	32µM	-	?	-[2.33 µM]
NC(=O)c1ccccc1NC(=O)CCCCCn1nnc2ccccc2c1=O	-	-	-	-	-
Fc1ccc(C2CCNCC2COc2ccc3c(c2)OCO3)cc1 (stereo not given)	?	-	?	?	50µM
CC1CCC2(CC1)NC(=O)N(CC(=O)Nc1cccc(S(=O)(=O)N3CCCCC3)c1)C2=O (stereo not given)	?	.	-	.	.
COC(=O)c1sc(N2C(=O)C(=O)/C(=C(/O)c3ccccc3)C2c2ccco2)nc1C (stereo not given)	-	-	-	-	35µM
C=CCNc1nc(N2CCCCC2)c(C#N)c2c1CN(Cc1ccccc1)CC2	-	-	-	-	-
Cc1ccc(/C=C/C(=O)O)cc1S(=O)(=O)NCc1ccco1	-	39.8µM	-	?	.
CCOc1ccc2cc(C3CC(c4ccco4)=NN3S(C)(=O)=O)c(Cl)nc2c1 (stereo not given)	-	-	-	-	44.7µM
COc1cccc(C(=O)NNS(=O)(=O)c2ccc(C)cc2)c1	-	-	-	-	-
Cc1ccc(S(=O)(=O)N2CCc3c2cc([N+](=O)[O-])cc3[N+](=O)[O-])cc1	32µM	-	?	?	-[2.33 µM]
CC(NCC(=O)NCCc1ccc(S(N)(=O)=O)cc1)c1ccc(F)cc1 (stereo not given)	-	-	-	-	.
[O-][n+]1c2c(c3c4non(O)c4ccc31)CCCC2	?	-	-	40µM	?
CCc1ccc(NC2=CC(=O)C(=O)c3ccccc32)cc1	44.7µM	.	?	50.1µM	-[0.501 µM]
COc1ccc(/C=C/C(=O)OCC(=O)N2CC(=O)Nc3ccccc32)cc1S(=O)(=O)N1CCOCC1	-	-	-	-	56µM
CCN(CC)c1ccc(NC(=O)COc2ccccc2C)cc1S(=O)(=O)Nc1ccccc1OC	?	20µM	?	-	10µM
Cc1occc1C(=O)NCCCCc1ccccc1	-	18µM	-	-	-[12.7 µM]
Cc1nc2ccccc2c(=O)n1/N=C/c1cc(Br)ccc1O	?	-	-	-	-
CCOc1cc(/C=C2\SC(=NC)N(C)C2=O)c(Br)cc1OC(C)=O	-	-	-	?	-
CS(=O)(=O)N1CCC(C(=O)NCc2ccc(F)cc2Cl)CC1	-	-	-	-	-[12.7 µM]
C=C(C)C(=O)Nc1ccc(OC(F)(F)C(F)F)c(NC(=O)C(=C)C)c1	79µM	-	56µM	45µM	.
SMILES	JMJD2A Tudor inh	Sfp PPTase inh	HP1b chromo inh	BAZ2B block	G9a block
O=C(NCc1ccc(Cl)cc1)c1nccnc1CO	-	-	-	-	-
CCOC(=O)c1ccc(N2C(=O)c3n[nH]c(-c4ccco4)c3C2c2ccc(C)cc2)cc1 (stereo not given)	?	.	-	.	11µM
CCCOc1ccc(C2C(C(=O)/C=C/c3ccco3)=C(O)C(=O)N2CCN2CCOCC2)cc1OC (stereo not given)	?	45µM	-	.	45µM
O=[N+]([O-])c1ccc(S(=O)Cc2ccccc2)c([N+](=O)[O-])c1 (stereo not given)	?	.	-	.	.
CCNC(=S)NNC(=O)Nc1ccccc1	31.6µM	-	?	-	3.16µM
COC(=O)c1sc2nc3c(cc2c1N)C(=O)CC(C)(C)C3	-	-	-	-	?
CCOc1cc(N2CCOCC2)c(OCC)cc1NC(=O)CN1C(=O)NC(CC)(c2ccc(F)cc2)C1=O (stereo not given)	-	.	-	.	.
Cc1cc(NC(=O)CSc2nc3ccc(Cl)cc3[nH]2)no1	-	-	-	-	-
COc1ccc2cc(Br)ccc2c1CC(=O)N1CCCC1	-	-	-	-	-
CC(C)(C)NC(=O)C(c1ccncc1)N(C(=O)Cn1nnc(-c2ccc(F)cc2)n1)c1ccccc1 (stereo not given)	?	20µM	-	?	22µM
CC1CCN(C(=O)COC(=O)c2cccc(S(=O)(=O)N(C)c3ccccc3)c2)CC1	-	.	-	-	-[12.7 µM]
Cc1cccc2sc(NC(=O)CSCc3ccccc3)nc12	-	-	-	-	-[12.7 µM]
CN(C(=O)COC(=O)C1COc2ccccc2O1)c1c(N)n(Cc2ccccc2)c(=O)[nH]c1=O (stereo not given)	-	.	-	-	44.7µM
Cc1cc(C(=O)N2CCN(C/C=C/c3ccccc3)CC2)no1	-	-	-	-	50.1µM
C/C(=N\N(c1ccccc1)c1ccccc1)c1ccc(N)cc1	22.4µM	.	?	.	.
CCCC(=O)NC(=S)Nc1nc(-c2ccc(OC)cc2)cs1	-	-	-	-	-
COC(=O)C1=C(C)N=c2s/c(=C3\C(=O)Nc4ccccc43)c(=O)n2C1c1ccccc1 (stereo not given)	.	-	.	7.9µM	7.9µM
O=C(CCC(=O)c1ccc(Oc2ccccc2)cc1)Nc1cccc(Cl)c1Cl	-	-	-	-	-
Nc1cc2c([N+](=O)[O-])cccc2o1	-	-	-	56µM	-[2.33 µM]
COC(=O)c1cc2c(ccn2-c2ccc(F)cc2)n1C(C)C	?	-	?	?	-[0.0925 µM]
CC(Nc1ccc(N2CCOCC2)cc1)C(=O)N1c2ccccc2CC1C (stereo not given)	?	10µM	-	35.5µM	.

Screening results (PubChem BioAssay)
